These results are taken from ChEMBL document CHEMBL3988442, “University of Dundee, Small-Polar-MMV Screening Library” (2021).

SMILES strings stand for the structures. Screen size: about 69,000 compounds; about 420 (0.61%) showed an effect of 50% or more. The sample holds strong results, similar compounds and a random draw of the others, so the mix is not that of the screen.

This test has as its target T1, Histidine--tRNA ligase (Leishmania infantum) (UniProt A4I591).
T1 sequence (whole entry): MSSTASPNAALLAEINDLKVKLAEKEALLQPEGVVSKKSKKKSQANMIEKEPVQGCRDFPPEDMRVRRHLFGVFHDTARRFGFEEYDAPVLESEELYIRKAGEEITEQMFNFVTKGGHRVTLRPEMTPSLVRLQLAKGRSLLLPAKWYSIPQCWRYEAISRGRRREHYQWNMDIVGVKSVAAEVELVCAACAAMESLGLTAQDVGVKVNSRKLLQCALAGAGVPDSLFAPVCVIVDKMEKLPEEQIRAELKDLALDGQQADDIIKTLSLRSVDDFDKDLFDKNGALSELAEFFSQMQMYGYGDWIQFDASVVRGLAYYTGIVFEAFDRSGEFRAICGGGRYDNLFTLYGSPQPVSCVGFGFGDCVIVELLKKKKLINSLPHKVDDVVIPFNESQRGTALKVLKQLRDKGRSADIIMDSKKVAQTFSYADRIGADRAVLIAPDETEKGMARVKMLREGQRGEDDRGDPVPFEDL
As to the kind of experiment: Leishmania infantum Histidine tRNA synthetase (LdHisRS). It is filed as functional. Also noted: scale not given: in the data most compounds retested in dose-response had high values. To be noted: 30 µM.
With `COc1ccc(-n2cc(CNC(=O)c3ccccn3)nn2)cc1`, the Percent Effect was 18.8%.

With `CCCS(=O)(=O)C(C)C(=O)Nc1ccc2oc(C3CC3)nc2c1` (stereo not given), the Percent Effect was 26.8%. Then `O=C(c1cccc(F)c1)N1CCN2C[C@H](OCc3cccnc3)C[C@H]2C1`, with 9.49%; and `CS(=O)(=O)N[C@@H]1CN(C(=O)c2cccnc2)[C@@H]2CCCO[C@@H]21`, with 8.26%. Consider `Cn1ccnc1CN1CCCC(Cc2ccnc3ccncc23)CC1` (stereo not given), for which the Percent Effect was 43.3%. Then `CCn1nc(C)cc1C(=O)N1CC[C@H](OC)[C@H]2CN(CC3CC3)C[C@H]21`, with 3.95%; and `O=c1c2cnc(N3CCCCC3)nc2ccn1-c1ccccc1`, with 7.77%. For `CS(=O)(=O)N1C[C@H](NC(=O)c2ccno2)[C@@H]2OCCC[C@@H]21` the value was 10%.

As to `CN1[C@@H](C(=O)NCC2CC2)C[C@@H]2CN(Cc3ccsc3)C[C@@H]21`, the Percent Effect was 11.9%.

As for `COc1ccc(CN2CCCC2)cc1Oc1ccc2c(c1)CC(CN)O2` (stereo not given), the Percent Effect came to 25.8%.

As to `Cc1nc(-c2ccco2)ccc1C(=O)N1CCn2c(C)nnc2C1`, the Percent Effect stood at 25.4%. With `CC(C)(C)SCCN1CC(=O)N2CC[C@@H](O)C[C@H]2C1=O`, the Percent Effect is 10.6%. For `Cc1nc([C@@H]2C[C@@H]3CCN(C(=O)c4ccsc4)C[C@H]3O2)no1` the value was 0%; for `c1cncc(-c2ccc3c(c2)CCC32CCN(Cc3nccs3)CC2)c1`, 48%. Consider `O=C1CCC(C(=O)Nc2cnn(-c3ccccc3Cl)c2)N1` (stereo not given), for which the Percent Effect stood at 19.5%.

As to `O=C1O[C@@H]2CN(Cc3ccncc3)C[C@@H]2N1CCCN1CCOCC1`, the Percent Effect worked out at -6.67%. Consider `CC(C)c1nnc(N2C[C@@H]3CC[C@H](C2)N(CC2CCC2)C3)s1`, for which the Percent Effect is 19.1%.

As to `Cc1nnc(SC2CCN(c3sccc3C#N)C2=O)[nH]1` (stereo not given), the Percent Effect came out at 12.2%.

As to `O=C(c1ccncc1)N1CC[C@@H]2[C@@H](CC1)OCCN2c1cccnc1`, the Percent Effect came out at 17.5%. With `CCc1cnc(N2C[C@H](OCc3csc(C)n3)[C@H]3COC[C@H]32)nc1`, the Percent Effect was determined as 20.7%.

Turning to `O=C(c1cncc(N2CC[C@@]3(O)CCNC[C@H]3C2)n1)N1CCCC1`, the Percent Effect was found to be 0%. Then `Nc1ccnc(-c2cc(NC3CCNCC3)nc3[nH]ccc23)c1`, with 41%; and `Cc1nnc(SCC(=O)c2cc3c(cc2Cl)NC(=O)C3)s1`, with 2.63%. Then `O=S(=O)(c1cccs1)N1CC[C@H]2[C@H]1CCN2CC1CC1`, with 3.88%. For `CN(C)C(=O)[C@H]1C[C@H]2OCC[C@H]2N(Cc2ccc3c(c2)OCO3)C1` the value was 29.4%. Take `CN1CCC/C1=N\S(=O)(=O)c1ccc(NC(=O)c2ccc(F)cc2)cc1`: the Percent Effect turned out to be 15.6%. For `Cc1csc(CNc2cccc(OCCN3CCCC3)c2)n1` the value was 23.2%. Then `Cc1noc(C(C)Nc2ccc3oc(C(C)C)nc3c2)n1` (stereo not given), with 106%; and `CC(C)CC(=O)N1C[C@@H]2CCN(c3ncccn3)C[C@@H]2C1`, with 17.1%.

Regarding `Cc1ccccc1C(=O)NCc1ccc(N2CCNC(=O)C2)cc1`, the Percent Effect is 44.2%. Then `COc1ccccc1CN1C(=O)O[C@@H]2CN(C(C)C)C[C@@H]21`, with 3.33%; and `O=C(c1ccccc1)N1C[C@@H]2CCCO[C@@H]2[C@H](N2CCOCC2)C1`, with 17.5%. Regarding `Cn1cc(NS(=O)(=O)c2ccc(C(F)(F)F)cc2)ccc1=O`, the Percent Effect is 38.2%.

Consider `CCOc1ccc2nc(CN3CCOC(CN)C3)ccc2c1` (stereo not given), for which the Percent Effect is 13.4%. Then `NC(=O)[C@@H]1CN2CCN(C(=O)C3CC3)C[C@@H]2[C@H]1c1ccccc1`, with 2.04%; and `Cc1nnc(N2CCc3cncnc3C2)c(C#N)c1C`, with 65.3%. For `CC(C)=CCN1CCN(Cc2ncc[nH]2)[C@H]2CS(=O)(=O)C[C@H]21` the value was 0%. `COc1ccccc1C(C)(C)NCc1ccc(C)o1`: the Percent Effect came to 2.86%.

As to `CNC(=O)[C@@]12CCCN(c3ncccn3)[C@@H]1CN(c1ncc(F)cn1)C2`, the Percent Effect worked out at 16.8%.

As to `COc1ccccc1C1(CNCc2ccc([S+](C)[O-])cc2)CC1` (stereo not given), the Percent Effect is 12.1%. For `CN(C)CCNC(=O)C1Cc2nc(-c3ccccc3)sc2N1CC1CC1` (stereo not given) the value was 20.8%; for `CCCn1nc2c(cc1=O)CN(Cc1nc(CCOC)no1)CC2`, 48.1%; for `CS(=O)(=O)NC1CCN(C(=O)NCC2CCCO2)CC1` (stereo not given), 11%. As for `Cc1nnc([C@@H]2CCO[C@@H]3CCN(C(=O)Cc4ccccn4)C[C@@H]32)o1`, the Percent Effect stood at 15.8%. Turning to `Cc1ncnc(N2CCCN(c3nc4ccccc4s3)CC2)c1C`, the Percent Effect was determined as 25.7%. With `O=C1[C@H]2CN(CC3CCOCC3)C[C@H]2CN1c1ccsc1`, the Percent Effect came to 8%. Consider `Cn1ncc2c1NC(=O)CC2c1ccccc1Br` (stereo not given), for which the Percent Effect was -2.5%. For `Cc1cc(C)n(CCCn2cncc2-c2ccc3c(c2)CC(C)N3C)n1` (stereo not given) the value was 64.4%; for `Clc1cc(NCc2ccncc2)nc2[nH]ccc12`, 71.1%; for `Cc1c(CS(C)(=O)=O)cccc1NC(=O)CC1CCCC1`, 11.7%. With `Cc1ccc(N2CC[C@@H]3O[C@@H](COCc4cccnc4)CC[C@@H]32)nn1`, the Percent Effect was 13.2%. Then `CN(C(=O)c1ccccn1)c1nc2c(s1)CCc1c-2cnn1C`, with 103%; and `Cc1cc(=O)n(CC(=O)Nc2ccc(Cl)cc2)nc1C`, with 7.2%. For the compound `CC(C)Nc1nc(N2CCCC2)nc2c1CN(C)CC2`, the Percent Effect was 5.56%. Regarding `CC(C)NC(=O)N1CCCCC1c1nnc2n1CCNC2` (stereo not given), the Percent Effect worked out at 30.3%. For `Cc1nc(-c2ccco2)ccc1C(=O)N1CCc2nnc(N)cc2C1` the value was 2.63%; for `COc1ccc(-n2cc(CCO)cn2)cc1C`, 69.6%; for `O=C(c1cc(=O)n(-c2ccccc2)[nH]1)N1CCOCC(O)C1` (stereo not given), 6.2%. As to `COC[C@@]12CCO[C@@H]1CCN(C(=O)CCc1ccccc1Cl)C2`, the Percent Effect came to 12.9%. As to `O=S(=O)(C1CC1)N1CCO[C@H]2[C@H](OCCN3CCCC3)CC[C@@H]21`, the Percent Effect is 15.1%. For `CCn1nnc2c1C(COCCN(C)C)CN(Cc1ccco1)C2` (stereo not given) the value was 1.89%. Take `Cc1cc(C(=O)Nc2cccn(Cc3ccccc3)c2=O)no1`: the Percent Effect came out at 23.9%. For `COc1cccc(-c2n[nH]c3c2CN(C(=O)c2cccc(=O)[nH]2)CC3)c1` the value was 65.6%; for `CN(C)C[C@H]1OC[C@@H]2CCN(C(=O)c3cccn3C)C[C@@H]21`, 9.43%. Consider `Cn1nc2c(cc1=O)CN(CC1CCCCO1)CC2` (stereo not given), for which the Percent Effect is 104%.

With `CN1CCN(Cc2nnc(C3CCN(C4CCCCC4)CC3)n2C)CC1`, the Percent Effect worked out at 13.2%.

With `Cc1cc(-c2nn(C)c(Cl)c2CN2CC[C@H](CO)[C@@H](O)C2)no1`, the Percent Effect was 2.78%.

Regarding `O=C(CC1CC1)N1C[C@@H]2CN(c3ccccc3)C(=O)[C@@H]2C1`, the Percent Effect amounted to 21.1%. Then `CNC(=O)CN1CCC(CN(C)Cc2ccc(C)cc2C)CC1`, with 2.04%. For `CC(=O)N1CCO[C@@H]2CN(Cc3ccccc3Cl)C[C@@H]2C1` the value was 11.7%.

`CS(=O)(=O)CCn1ccc(NC(=O)Cc2cccc(Cl)c2)n1`: the Percent Effect was found to be 15.3%.

`Cc1ccc(N2CC[C@@H]3[C@@H]2CCN3C(=O)c2cscn2)nn1`: the Percent Effect is 7.89%. For `CC(=O)N1CCCCC[C@@H]2[C@@H]1[C@H](c1cccc(F)c1)CN2CCC(N)=O` the value was 13%; for `CC(C)CNC(=O)[C@H]1C[C@@H]2CN(C(=O)NCC3CCCCC3)C[C@H]1O2`, 17.2%. For `COCCC(=O)N1CCN(CC2CC2)c2ccccc21` the value was 26.5%; for `CCS(=O)(=O)N1Cc2c(Cn3ccnc3)nn(C)c2C1`, 11.1%; for `O=C(c1ncccn1)N1C[C@@H]2COC[C@]2(c2nnc(C3CC3)o2)C1`, 20.6%. With `COc1ccc(-c2nc(CCNc3nnc(C)c(C)c3C#N)co2)cc1`, the Percent Effect came out at 57.1%.

Turning to `CCn1nc2c(cc1=O)CN(Cc1nc3ccccc3o1)CC2`, the Percent Effect was 12.9%. `O=C1N(c2cccc(F)c2)Cc2nc(=O)n(Cc3ccc(Cl)cc3)n21`: the Percent Effect turned out to be 9.78%. Consider `O=C(CSc1ccccc1)N1C[C@H]2CC[C@@H]1CN(Cc1ccncc1)C2`, for which the Percent Effect is 12.9%. Then `COc1cccc2c1ccn2CC(=O)N1CCCC(C(=O)O)C1` (stereo not given), with 7.89%. Consider `COC(=O)N1C[C@H]2CC[C@@H]1CN(Cc1cscn1)C2`, for which the Percent Effect was found to be 22.9%. For `Cn1nc2c(cc1=O)CN(Cc1coc(-c3cccc(F)c3)n1)CC2` the value was 90.3%; for `Cc1oncc1C(=O)N1CC[C@H]2[C@H](CO[C@@H]2CNS(C)(=O)=O)C1`, 28.6%; for `Cc1nn(-c2ccccc2)c2c1C(c1ccc(C(=O)O)cc1)CC(=O)N2` (stereo not given), 18.4%.

Consider `Cc1nc(-c2ccoc2)n(CC(=O)N(C)CC(C)C)c1C`, for which the Percent Effect amounted to 15.8%. For `Cn1cc(NC(=O)N2CCN(Cc3cscn3)CC2)ccc1=O` the value was 74.8%; for `CCn1nc2c(cc1=O)CN(CC(=O)Nc1cc(C)no1)CC2`, 15.2%; for `CCCn1nc2c(cc1=O)CN(Cc1ncc(C(C)(C)C)o1)CC2`, 45.5%. As for `COc1ccc(C(NCc2cccc(O)c2)C2CC2)cc1` (stereo not given), the Percent Effect worked out at 69.6%. Consider `CCC[C@@H]1CN(C(=O)c2ccccc2C(C)=O)C[C@H]1N(C)C`, for which the Percent Effect is 8.57%. Then `CN(CCCc1ccccc1)C(=O)c1ccccc1NCC(=O)O`, with 16.9%; and `Brc1ccc(C2(CNCc3cc[nH]c3)CCOCC2)cc1`, with 52.1%; and `O=C(NC[C@H]1CCCC[C@H]1O)c1cccc2[nH]c(-c3ccco3)nc12`, with 29.7%. Turning to `CCCN(C(=O)c1cnc(C)cn1)c1nc2c(s1)CCc1c-2cnn1C`, the Percent Effect was found to be 99%.

Take `O=S1(=O)C[C@@H]2[C@H](C1)N(Cc1cc(F)cc(Cl)c1)CCN2CCO`: the Percent Effect stood at 0%.

Take `CN1C[C@@H]2CC[C@H](CC1=O)N2C(=O)c1cc2ccccc2[nH]c1=O`: the Percent Effect was determined as 19.5%.

Consider `O=C(N1CCOCC1)[C@@]12CCO[C@@H]1CCN(CC1CCCCC1)C2`, for which the Percent Effect stood at -3.88%.

Take `CCc1ccc(-c2cc(C(F)(F)F)nc(N3CCC(N)CC3)n2)cc1`: the Percent Effect worked out at 71%. With `Cn1cc(C(=O)N2CCN(c3ccccc3)CC2)ccc1=O`, the Percent Effect was 11%.

As for `COCc1nc(CNc2cccc(-c3nc(C)c(C)o3)c2)cs1`, the Percent Effect amounted to 0%. In the case of `Cc1cc(C(=O)NCC(F)(F)F)c2c(C3CCCN3)noc2n1` (stereo not given), the Percent Effect came to 71.7%. Consider `Cn1ncc(-c2cc(-c3cccc(O)c3)nc(N)c2C#N)c1C1CC1`, for which the Percent Effect was 64.6%. Take `CN(Cc1ccco1)C[C@H]1OC[C@@H]2CCN(Cc3cccnc3)C[C@@H]21`: the Percent Effect came to 13.2%. As to `Cc1ccc2[nH]c(CO[C@H]3CN(C(=O)C4CC4)C[C@H]3F)nc2c1`, the Percent Effect turned out to be 4.05%. Then `CN(C)CCN1CCCC12CCN(C(=O)c1cccn1C)CC2`, with 5.88%; and `CN1C[C@@H]2CN(C(=O)NCc3cccc(F)c3)CCC[C@]2(C(=O)O)C1`, with 6%; and `c1ccc(-n2ccc(CNCC3CCCN3c3cccnn3)n2)cc1` (stereo not given), with 25.4%. For `CC(Nc1nc(-c2ccncc2)nc2c1CCNC2)c1ccccc1` (stereo not given) the value was 54.1%. In the case of `CN(C)S(=O)(=O)N1C[C@H]2C[C@H](C(=O)NCc3ccccc3)[C@@H](C1)O2`, the Percent Effect was 3.64%. For `COc1ccc(N)c(N2CCN(C(C)=O)CC2)n1` the value was 61.6%. For `O=C(c1cc(-c2ccco2)nc2c(Cl)cccc12)N1CC[C@H]2CNC[C@H]21` the value was 40%; for `Clc1ccc(C2(CNC3=NCCN3)CC2)cc1`, 18.6%.

Take `O=C1CC(c2ccco2)c2sc(C(=O)O)c(-c3ccccc3)c2N1` (stereo not given): the Percent Effect was 91.4%.
